Reference: paper PMC4242493, “Sequence specificity incompletely defines the genome-wide occupancy of Myc”
Whole data set: some 33,000 sequences, median “normalized occupancy” near 0.075, cut for the highest 2% near 0.095. The sample as a whole holds a higher share of the highest values than the screen did.

These sequences were tested against MaxL homodimer (Homo sapiens, UniProt P61244 1-160) (assay: universal protein-binding microarray (PBM); PBS-based mixture, 10 nM His-tagged protein dimer, 2% milk, 200 ng/uL BSA, 50 ng/uL salmon testes DNA, 0.02% TX-100; detection with Alexa 488 anti-His antibody;; high values mean tight binding). Conditions: protein: recombinant; tags: C-terminal His-tag (pET21a); chain copies: 2; dsDNA, one strand shown.
Sequence of MaxL homodimer (P61244 whole entry): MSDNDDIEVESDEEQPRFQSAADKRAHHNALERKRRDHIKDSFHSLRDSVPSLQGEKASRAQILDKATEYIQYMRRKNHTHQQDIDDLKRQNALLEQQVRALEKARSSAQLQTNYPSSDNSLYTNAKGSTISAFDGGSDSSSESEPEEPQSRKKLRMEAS
In short: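 Each 8-mer received a fluorescence intensity from GenePix 4400A scans of Agilent 4 x 44 K 'all 10-mer' universal arrays. Those arrays had been incubated with His-tagged protein dimer at 10 nM, and the bound protein was marked with a fluorophore-conjugated anti-His antibody at 10 ng/μL. Binding occupancy is the intensity scaled to that of the highest-ranked sequence word.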

Sequence	binding signal [normalized occupancy]
TGCATACA	0.085
GATGCTGA	0.0746
CGATGCCC	0.0786
GCATGCAA	0.0988
ACGCTGTA	0.0841
AGACATGA	0.0878
CGCGTTGC	0.0781
ATGTCACC	0.08
AGGTGACG	0.075
GCATACCA	0.0835
ATATGTTC	0.0831
ATAATACC	0.08
GCATATCC	0.0834
AAGTGAGG	0.0763
ACTGCCCC	0.0751
CGCACCAA	0.0722
CTCATGAG	0.0946
GATCATGA	0.0863
CATGGGGC	0.0935
GAACGTGC	0.0931
CACGGCAC	0.078
GACCTTGA	0.0732
ATGTACAA	0.0815
ACACGCCA	0.0895
CGATGTGA	0.0833

Sequence	binding signal [normalized occupancy]
CAAGCATA	0.0775
CATGCGTA	0.122
ACGCGCGA	0.0786
AACATTTA	0.0795
CGTGGGAC	0.096
ACACAGAG	0.0759
AGCATAAC	0.0787
ACGCACGC	0.109
TCATATGA	0.0914
GCACACAC	0.0907
CTATGCCA	0.0777
AACACATG	0.138
AGCTCCAT	0.0804
ACACGAGA	0.0977
ACACTGAC	0.0742
CACGTTCG	0.0852
AGGAGATG	0.0762
CGCTCACC	0.0763
ATGACATA	0.0825
ACCAAGCA	0.081
AAGCATTC	0.0773
AACACGAA	0.0741
AGTGTATC	0.0882
CTGACACC	0.0794
CCCCACGA	0.0848

Sequence	binding signal [normalized occupancy]
ACGGCACC	0.0742
ACGTTCCC	0.0819
CGTGTGTA	0.0944
AACGTCCA	0.0778
CGCGTAAC	0.0752
GACGCGAC	0.0735
CGCCATGA	0.0842
AACAATGC	0.0816
CAACGCTC	0.0772
CACGCCCA	0.0892
AACGCGTT	0.0813
TCATGCAA	0.0829
AGAGATAA	0.0771
CGACCCTC	0.0724
GCAGCACA	0.0778
ACCGGTAG	0.0719
CGCCCATC	0.0733
ATGGAAGC	0.0783
CACGCTTA	0.103
GTTTGGAA	0.0754
ACACGCAT	0.0976
TATCTTAA	0.0728
AGTGCACG	0.0853
ACCCAAAG	0.072
CACGCCTC	0.0974

Sequence	binding signal [normalized occupancy]
AACCCGTG	0.0816
CTACAGAG	0.0735
CATCACGC	0.0961
ATGTGACA	0.0901
AAGCATTG	0.0783
AGCGCGTC	0.0772
CGCCAACA	0.0741
GACCATAC	0.0805
ATGCTATA	0.0889
TGCTAGCA	0.0864
AGCACGCC	0.0846
ACCTAAAT	0.073
CTGCACAA	0.0745
CACAACCA	0.0825
CACGCTGA	0.115
GCACGAGC	0.085
ACATCCTA	0.0822
AGGTGTGG	0.0847
GCATCACA	0.0871
AATTCGAG	0.0732
AACGCTGG	0.0764
CCCCATGA	0.0895
CCAGTTGC	0.0718
ACACGCCG	0.1
CCGTGTAG	0.0808

Sequence	binding signal [normalized occupancy]
AATGCCGC	0.0765
AAGTGTAA	0.0802
AGCGTGTA	0.0952
AACGCGAG	0.0764
GGTGATCA	0.0835
AGCATCTC	0.0746
ATGAGCCC	0.0757
AGCACGCG	0.156
ACACGACT	0.0807
AAATGGGT	0.0763
CGACAGCA	0.0797
ACGCCTGC	0.0743
CCATATAG	0.087
ACGCACGT	0.0986
CGTAACGC	0.0778
ACATGGAG	0.0868
AGTCACAT	0.101
AGGTGGTC	0.0855
GTCGCGCA	0.0729
CATTTTAC	0.0853
ATCGTGGC	0.086
CCACGTGG	0.971
ACGTGCTG	0.0935
CTGCGTGA	0.0818
GCCCCACA	0.0784

Sequence	binding signal [normalized occupancy]
CTACTAGA	0.0787
ACAGGTGG	0.0985
AAACGTAC	0.074
ACGCACCT	0.0799
CAACCTAA	0.0744
CGCACAAA	0.0718
ACACGCGC	0.112
AATGCGGC	0.0814
CCTGGCTC	0.0726
AGACACAT	0.0849
AACGCCCG	0.0749
ACATGCGA	0.0989
AACATGGT	0.0843
ATGCGTTC	0.0856
ACATCACG	0.0884
ACATGTCC	0.0918
GTTTAGAA	0.0757
AGGGAGCA	0.0728
AAGCATGC	0.118
GAACGCGA	0.0778
CTGCCTAA	0.075
AAATAGTT	0.0744
CCACGCTC	0.0965
GAAGCATC	0.076
CATGAGGC	0.109

Sequence	binding signal [normalized occupancy]
CACACCCA	0.0877
CACGTTTC	0.105
ACTTGTGC	0.0751
CGTGGTAA	0.096
ACCAAGGC	0.0726
AAATGACC	0.0764
CCGACGAC	0.0752
CGCGTGTA	0.123
CACATGAG	0.109
CATGCGCC	0.111
GCATGTCA	0.0972
TGCGTGAA	0.0808
CGTGCTGA	0.095
GTGCTGGA	0.0813
ACGTGTAG	0.103
CCGTGAAG	0.0739
CACGTTCA	0.0904
CATCACGG	0.0829
TGCCCAAA	0.0731
CGAATGCA	0.0799
CACGCGTC	0.119
GACATTTA	0.0853
